LASV entry inh – qHTS for Inhibitors of binding or entry into cells for Lassa Virus; Lassa virus pseudotype entry inhibition, cell reporter; Potency, µM (titrated, usually from 37.9 µM), for the others: at the highest dose activity change, negative = inhibition, actives largely listed as inhibitors; 1.2% of 300,000 active; calls by dose curve; tested in HEK293 cells; further: potency means the concentration at half of the fitted maximal effect; on the % scale 0 is the no-effect control and ±100 the full control effect; nearly all actives have a fitted effect of over 50% in size
Shiga toxin inh – A qHTS for Small Molecule Inhibitors of Shiga Toxin; Vero cells, Shiga toxin protein synthesis inhibition reporter; 9.2% of 290,000 active; inhibition, % at 38.7 µM; in the data active means inhibition mostly above about 28%, no sharp cut-off; inactive means mostly below about 43%; further: 0% is about no effect
Marburg entry inh – qHTS for inhibitors of binding or entry into cells for Marburg Virus. Marburg virus pseudotyped entry inhibition, cell reporter. Potency, µM (series often up to 37.8 µM), without a hit: top-dose activity change, negative = inhibition, most hits filed as inhibitors. AID 540276, 2011. 1.8% of 300,000 active; calls by dose curve; tested in HEK293 cells; further: potency means the concentration at half of the fitted maximal effect; on the % scale 0 is the no-effect control and ±100 the full control effect
CHX counter – Cycloheximide Counterscreen for Small Molecule Inhibitors of Shiga Toxin; cell reporter, cycloheximide protein synthesis inhibition counterscreen; max response, %; 12% of 300,000 active; AID 2314, 2010; in the data active means max response mostly above about 13%, no sharp cut-off; inactive means mostly below about 14%; further: read at 38.3 µM for the half of the compounds with a filed dose; 0% is about no effect
Numbers without * were called inactive; ? = inconclusive; nt = no result shown; + = active, no number; ! = not active in a repeat; [ ] = another dose, or the depositor's remark. An excerpt weighted towards active compounds, which were near 12% of everything screened.

SMILES	LASV entry inh	Shiga toxin inh	Marburg entry inh	CHX counter
O=C1C(Cl)=C(NC(=O)c2ccccc2)C(=O)C(Cl)=C1NC(=O)c1ccccc1	?	60	?	18*
Cc1cccc(SCC(=O)Nc2ccc3c(c2)OCCO3)c1	24%[46.1 µM]	102*	?	39*
CCNC(=O)NC(=O)C(C)OC(=O)[C@H](C)NS(=O)(=O)c1c(C)c(C)cc(C)c1C (some centres undefined)	nt	-2	nt	-6
CC(=O)NC/C(C)=N\Nc1ccc([N+](=O)[O-])cc1	-9%[46.1 µM]	3	?	10
Cc1cccc(C)c1NC(=O)COC(=O)c1ccc2[nH]c3c(c2c1)CCCC3	nt	-2	nt	1
O=C(/C=C/c1ccco1)N1CCc2ccccc21	?	59*	?	29*
Cc1c(C(=O)Nc2cccc(-c3nc4ccccc4s3)c2)oc2ccccc12	?	nt	25%[46.1 µM]	nt
O=C(NCC1CC1)Nc1ccc(Cl)cc1	nt	70*	nt	32*
CCC(C)(C)NC(=O)c1ccc2c(c1)N(CC(=O)NC1CCCC1)C(=O)C(C)(C)O2	1%[46.1 µM]	-6	-15%[46.1 µM]	-5
COC(=O)CSc1nnc2n(-c3ccccc3)c(=O)c3c4c(sc3n12)COC(C(C)C)C4 (centres undefined)	0%[46.1 µM]	nt	3%[46.1 µM]	nt
O=C1Nc2ccccc2C1Cc1ccccc1 (centres undefined)	-7%	-10	2%	-2
COC(=O)c1ccc(NC(=O)CSc2ccccn2)cc1	?	36*	13%	58*
O=C(CNCc1cccs1)Nc1ccc(OC(F)(F)F)cc1	-1%	82*	?	20*
CC(=O)NCCNC(=O)C1CCCCN1S(=O)(=O)c1ccccc1 (centres undefined)	4%	-3	10%[14.2 µM]	-2
CC(=O)N[C@H]1C[C@@H]1c1ccccc1	-1%	-4	?	-2
CCOc1ccc(NC(=NCc2ccc3c(c2)OCO3)SC2CC(=O)N(c3ccc(OCC)cc3)C2=O)cc1 (centres undefined)	-23%	+	0%	63*
Cc1cc(C)nc(SCc2ccc(F)cc2)n1	8%	4	16%[46.1 µM]	-2
CC(C)OC(=O)c1ccc(N2C(=O)C3CC=CCC3C2=O)cc1 (centres undefined)	7%	19	-5%	20*
COc1ccccc1-c1nn2c(-c3ccco3)nnc2s1	10%	112*	?	68*
Cc1cc(C(=O)Nc2c(C)nn(Cc3c(Cl)cccc3Cl)c2C)no1	5.8µM*	7	2.6µM*	0
O=C(NC(=S)Nc1ccc(N2CCCCC2)cc1)c1ccco1	76%[14.3 µM]	92*	?	39*
CCOc1ccc(-c2cc(C(=O)NCCc3ccc(OC)c(OC)c3)[nH]n2)cc1	-18%[46.1 µM]	nt	nt	nt
Cn1cccc1CC(=O)N/N=C/c1ccc(Cl)c([N+](=O)[O-])c1	nt	30	nt	-2
Cc1ccc(NC(=O)OCc2cc(-c3ccccc3)on2)cc1	7%	75*	?	38*
O=C(CCC1N=C2c3ccccc3N=C(SCc3ccc(F)cc3)N2C1=O)N1CCN(c2ccccc2)CC1 (centres undefined)	12%[46.1 µM]	nt	25%[46.1 µM]	nt
SMILES	LASV entry inh	Shiga toxin inh	Marburg entry inh	CHX counter
C=CCN(CC=C)C(=O)Nc1cc(OC)ccc1OC	-4%[46.1 µM]	-4	9%[46.1 µM]	-3
NNC(=O)c1ccc(CSc2nc3ccccc3s2)cc1	11%[46.1 µM]	54*	5%[46.1 µM]	14
CCSc1nnc(N2C(=O)C(O)=C(C(=O)c3ccco3)C2c2cccc(OC)c2)s1 (centres undefined)	nt	90*	nt	39*
COc1ccc(-c2cn3nc(N4CCCC(C(=O)NCc5ccccc5OC)C4)sc3n2)cc1 (centres undefined)	9%[46.1 µM]	nt	nt	nt
CN1C(=C2C(=O)OC(C)(C)OC2=O)Sc2ccccc21	-4%	117*	26%	44*
Cc1cc2nc(-c3cccc(NC(=O)c4ccc(Br)o4)c3)oc2cc1C	0%	80	7%	41*
OC[C@H]1O[C@H](c2ccccc2)C=C[C@H]1OCc1cccc(Br)c1	nt	nt	-11%[14.2 µM]	nt
Cc1ccc(N(CC(O)CN2CCCC2)S(=O)(=O)c2ccc(C)cc2)cc1 (centres undefined)	4%	-24	?	-5
COC(=O)c1c(NC(=O)C2C3CCC(O3)C2C(=O)O)sc2c1CCCCCC2 (centres undefined)	3%	12	?	0
O=C(COc1cccnc1[N+](=O)[O-])c1ccc(Cl)s1	-1%	29	-2%	18*
COc1ccc(C(=O)OC(C)CN2CCN(C)CC2)cc1 (centres undefined)	14%	36	?	12*
O=C(CN1CCCc2ccccc21)N1CCc2ccccc21	-5%[46.1 µM]	48*	?	28*
Cc1ccc(/C=C/C(=O)c2c(C)nc3ccccn23)cc1	-29%	70*	?	39*
COc1cccc(CNC(=S)Nc2cc(OC)ccc2OC)c1	1%	7	1%[46.1 µM]	1
CCc1nc(Nc2cccc(O)c2)c2oc3ccccc3c2n1	nt	39	nt	15
CCc1cccc(CC)c1NC(=O)C1CCN(C(=O)c2ccco2)CC1	0%	8	-7%[46.1 µM]	-6
C/C(=N/NC(=O)c1ccc(C)s1)c1cccc(NC(=O)c2ccoc2C)c1	nt	37	nt	32*
Cc1c(C)c2cc3c(c(C)c2oc1=O)OCN(CCc1ccc(F)cc1)C3	15%[46.1 µM]	nt	8%[46.1 µM]	nt
COc1cccc([C@@H]2Oc3ccc(Br)cc3C[C@@H]2OC(=O)Nc2cc(OC)c(OC)c(OC)c2)c1	nt	nt	-5%[14.2 µM]	nt
Cc1nn(-c2cccc(Cl)c2)c2nc(-c3ccncc3)cc(C(=O)N3CCOCC3)c12	?	6	-70%	3
COc1ccc(CCNC(=O)CCC(=O)Nc2nnc(C(C)C)s2)cc1OC	-5%	-7	4%	-3
Cn1cccc1/C=N/n1c(-c2ccc(C(C)(C)C)cc2)n[nH]c1=S	10µM*	-13	?	20
Cc1cccc(C(=O)NNC2=CC(=O)CC(C)(C)C2)c1O	10%	65*	18%[46.1 µM]	16*
CC12CC(c3ccccc3O1)N(C(=O)c1ccco1)C(=S)N2c1ccccc1 (centres undefined)	?	-10	16µM*	-3
COC(=O)c1ccc(COc2ccc(NC(C)=O)cc2)o1	6%	16	?	-1
SMILES	LASV entry inh	Shiga toxin inh	Marburg entry inh	CHX counter
Oc1[nH]c2ccccc2c1N=Nc1cccc(Cl)c1	nt	34*	nt	28*
C/C(=N/Nc1ccccc1[N+](=O)[O-])c1ccc([N+](=O)[O-])cc1	nt	-7	nt	-8
CC(=O)c1cccc(N/C=C\C(=O)c2ccc(C)cc2)c1	7.9µM*	65*	?	42*
O=C(COc1ncnc2ccccc12)Nc1ccccc1[N+](=O)[O-]	1%	33	3%[46.1 µM]	5
Fc1ccc(NCc2nnc3n2CCCCC3)cc1Cl	-22%[46.1 µM]	nt	nt	nt
CC(C)Cc1ccc(C(C)C(=O)Nc2ccccc2O)cc1 (centres undefined)	?	10	?	-3
COCCN(CC1CCCN(C2Cc3ccccc3C2)C1)C(=O)c1cccs1 (centres undefined)	27%[46.1 µM]	29*	-3%[46.1 µM]	27*
Nc1nc(SCC(=O)N2CCCc3ccccc32)[nH]c(=O)c1-c1ccccc1	-3%	54*	-1%	34*
Cc1ccc(C(C)(O)CS(=O)(=O)Cc2ccccc2)cc1 (centres undefined)	-16%[46.1 µM]	19	21%[46.1 µM]	16*

High-throughput results deposited in PubChem by National Center for Advancing Translational Sciences (NCATS).
